# Experimental data: PubChem BioAssay (NCATS)
# Inconclusive results are not listed. The source made the active and inactive calls. Unless noted, calls follow the shape of the dose curve; as a rule, active = well fitted curve in the direction sought with a large enough effect; inconclusive = small, poorly fitted or top-dose-only effect, or another doubt; inactive = no such curve, though single readings can be large; an effect the other way counts as inactive or inconclusive.
# How the values were obtained:
# [1] = biological target: Lysosomal acid glucosylceramidase (Homo sapiens) (UniProt P04062); test: Glucocerebrosidase-p2 (AID 348; in the data active = potency below about 10 µM; also: potency is read from the fitted curve at half-maximal effect); conditions: purified GBA, blue fluorogenic substrate, 40 min
# Sequence of Lysosomal acid glucosylceramidase (Homo sapiens) (P04062 whole entry, looked up): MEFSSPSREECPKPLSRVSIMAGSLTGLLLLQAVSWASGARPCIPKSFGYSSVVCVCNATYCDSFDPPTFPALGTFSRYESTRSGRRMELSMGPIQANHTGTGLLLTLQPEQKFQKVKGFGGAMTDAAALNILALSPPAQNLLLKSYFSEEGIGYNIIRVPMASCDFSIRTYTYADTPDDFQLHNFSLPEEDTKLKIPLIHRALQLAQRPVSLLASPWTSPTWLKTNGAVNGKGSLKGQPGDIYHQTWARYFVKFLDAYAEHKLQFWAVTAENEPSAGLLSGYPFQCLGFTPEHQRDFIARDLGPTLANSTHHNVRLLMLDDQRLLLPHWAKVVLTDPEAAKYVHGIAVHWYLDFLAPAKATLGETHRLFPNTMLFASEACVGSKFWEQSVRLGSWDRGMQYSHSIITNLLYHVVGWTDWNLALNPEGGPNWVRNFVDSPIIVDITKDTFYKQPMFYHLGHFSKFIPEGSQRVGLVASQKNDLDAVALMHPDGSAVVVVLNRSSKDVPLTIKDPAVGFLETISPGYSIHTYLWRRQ
# In short: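 Compounds titrated from 0.6 nM upwards against 0.2 nM enzyme in pH 5.9 citric acid/KH2PO4, taurocholate, tween-20; blue fluorogenic substrate 80 uM, 40 min room temperature, stopped and read Ex 365/Em 440 for AC50.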
# [2] = biological target: Glucocorticoid receptor (Homo sapiens) (UniProt P04150); test: GR-GFP Redistribution (AID 450;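 active = compounds whose dose series gives a full or clear partial fitted curve of increased nuclear translocation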; also: potency is read from the fitted curve at half-maximal effect); conditions: U2OS GR-GFP nuclear translocation, laser cytometry, 2 h
# Sequence of Glucocorticoid receptor (Homo sapiens) (P04150 whole entry, looked up, the tested form may be a part): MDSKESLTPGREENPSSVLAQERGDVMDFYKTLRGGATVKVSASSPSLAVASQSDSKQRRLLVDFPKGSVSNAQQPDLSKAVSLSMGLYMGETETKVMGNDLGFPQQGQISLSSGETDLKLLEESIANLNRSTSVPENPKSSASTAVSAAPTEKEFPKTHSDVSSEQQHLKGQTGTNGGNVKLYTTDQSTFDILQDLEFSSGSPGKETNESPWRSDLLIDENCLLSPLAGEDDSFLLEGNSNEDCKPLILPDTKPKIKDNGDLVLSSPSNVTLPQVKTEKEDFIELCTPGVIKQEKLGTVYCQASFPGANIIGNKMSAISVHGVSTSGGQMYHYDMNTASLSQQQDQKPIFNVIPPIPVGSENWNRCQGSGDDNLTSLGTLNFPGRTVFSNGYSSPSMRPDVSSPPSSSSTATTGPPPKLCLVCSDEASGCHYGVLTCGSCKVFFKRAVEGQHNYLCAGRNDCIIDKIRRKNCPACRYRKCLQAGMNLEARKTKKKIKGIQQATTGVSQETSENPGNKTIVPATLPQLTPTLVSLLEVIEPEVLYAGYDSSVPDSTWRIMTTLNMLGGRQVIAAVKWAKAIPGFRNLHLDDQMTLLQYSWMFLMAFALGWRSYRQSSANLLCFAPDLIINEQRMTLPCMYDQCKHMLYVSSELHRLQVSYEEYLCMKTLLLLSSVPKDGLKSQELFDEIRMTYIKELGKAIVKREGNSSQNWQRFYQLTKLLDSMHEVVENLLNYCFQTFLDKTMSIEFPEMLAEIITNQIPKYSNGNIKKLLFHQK
# [3] = biological target: Glucocorticoid receptor (Homo sapiens) (UniProt P04150); test: GR-EFC Redistribution (AID 451; calls by dose curve; also: potency is read from the fitted curve at half-maximal effect); conditions: CHO-K1 GR-EFC translocation, beta-gal luminescence, 2 h
# In short: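 CHO-K1 cells expressing nuclear EA and GR-ED fragments of b-gal; compounds titrated up to 46 uM final, 2 h at 37 C. GR nuclear translocation read as complemented b-gal luminescence after 1 h RT detection.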
# [4] = biological target: Mitogen-activated protein kinase 10 (Mus musculus) (UniProt Q61831); test: JNK3 AlphaScreen Assay (AID 530; active = well fitted curve in either direction with a large enough effect, not every such curve was filed as active;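 also: kinase came from lysate of stimulated human HepG2 cells; signal reports phosphorylation of biotinylated GST-cJun 1-79 at Ser73 with 10 µM ATP; % is scaled to controls: 0 for no effect and ±100 for the full control effect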); conditions: JNK3 lysate, c-Jun phosphorylation; series mostly up to 57.1 µM
# In short: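 qHTS format: compounds tested as titrations against IL-1beta/TNF-alpha-activated HepG2 lysate JNK3 with biotin-GST-cJun substrate and 10 uM ATP at room temperature. Loss of anti-phospho-cJun AlphaScreen signal indicates inhibition.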
# [5] = biological target: 3',5'-cyclic-AMP phosphodiesterase 4B (Homo sapiens) (UniProt Q07343); test: qHTS Assay for Inhibitors of PDE-IV (AID 607; active = well fitted activation curve with a large enough effect in the main read-out, with a control signal flat, not every such curve was filed as active; also: % of control where 0% means no effect); conditions: HEK293 ACTOne CNG channel cells, membrane potential fluorescence; series mostly up to 22.9 µM
# Sequence of 3',5'-cyclic-AMP phosphodiesterase 4B (Homo sapiens) (Q07343 whole entry, looked up): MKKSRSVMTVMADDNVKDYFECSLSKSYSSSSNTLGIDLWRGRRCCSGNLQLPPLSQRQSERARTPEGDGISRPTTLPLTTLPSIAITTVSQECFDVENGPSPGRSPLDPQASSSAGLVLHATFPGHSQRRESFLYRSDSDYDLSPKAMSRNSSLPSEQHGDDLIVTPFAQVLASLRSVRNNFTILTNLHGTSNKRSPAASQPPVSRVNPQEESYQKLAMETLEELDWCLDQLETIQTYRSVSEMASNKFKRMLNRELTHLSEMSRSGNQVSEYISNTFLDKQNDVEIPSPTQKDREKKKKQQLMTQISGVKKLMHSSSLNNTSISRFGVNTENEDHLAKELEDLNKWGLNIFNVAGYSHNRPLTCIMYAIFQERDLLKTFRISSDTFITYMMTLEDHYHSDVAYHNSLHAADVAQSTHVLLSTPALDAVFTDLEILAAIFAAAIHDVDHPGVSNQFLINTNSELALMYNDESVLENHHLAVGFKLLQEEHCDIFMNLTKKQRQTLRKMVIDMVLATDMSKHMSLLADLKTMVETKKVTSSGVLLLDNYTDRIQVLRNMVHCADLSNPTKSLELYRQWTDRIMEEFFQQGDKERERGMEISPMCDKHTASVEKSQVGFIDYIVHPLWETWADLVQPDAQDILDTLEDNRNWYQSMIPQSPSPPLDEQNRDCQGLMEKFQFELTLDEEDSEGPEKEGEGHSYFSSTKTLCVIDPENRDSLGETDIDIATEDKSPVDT
# In short: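 HEK293 ACTOne cells with CNG channel (1000/well), endogenous PDE4; membrane potential dye, compounds up to 22.9 uM final. Fluorescence Ex 535/Em 590; RO 20-1724 (100 uM final) as reference.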
# [6] = qHTS Assay for Lipid Storage Modulators (AID 1519; calls by dose curve); conditions: Drosophila S3 cells, BODIPY lipid droplet/cell ratio, laser cytometry, cells loaded with oleic acid
# In short: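 Cells seeded at 5,000 per well were treated with compounds over a concentration series and loaded with oleic acid (400 uM, as added). Lipid droplet fluorescence (488 nm excitation, 500-530 nm channel) was read by laser-scanning cytometry and normalized to 20 uM Triacsin C.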
# [7] = biological target: Dual specificity protein kinase CLK4 (Homo sapiens) (UniProt Q9HAZ1); test: qHTS Assay for Inhibitors of CDC-like Kinase 4 (Kinase-Glo Assay) (AID 1770); conditions: recombinant Clk4, Kinase-Glo ATP depletion luminescence; series mostly up to 66.7 µM; also: potency is read from the fitted curve at half-maximal effect; nearly all actives have a fitted effect of over 65% in size
# Sequence of Dual specificity protein kinase CLK4 (Homo sapiens) (Q9HAZ1 whole entry, looked up): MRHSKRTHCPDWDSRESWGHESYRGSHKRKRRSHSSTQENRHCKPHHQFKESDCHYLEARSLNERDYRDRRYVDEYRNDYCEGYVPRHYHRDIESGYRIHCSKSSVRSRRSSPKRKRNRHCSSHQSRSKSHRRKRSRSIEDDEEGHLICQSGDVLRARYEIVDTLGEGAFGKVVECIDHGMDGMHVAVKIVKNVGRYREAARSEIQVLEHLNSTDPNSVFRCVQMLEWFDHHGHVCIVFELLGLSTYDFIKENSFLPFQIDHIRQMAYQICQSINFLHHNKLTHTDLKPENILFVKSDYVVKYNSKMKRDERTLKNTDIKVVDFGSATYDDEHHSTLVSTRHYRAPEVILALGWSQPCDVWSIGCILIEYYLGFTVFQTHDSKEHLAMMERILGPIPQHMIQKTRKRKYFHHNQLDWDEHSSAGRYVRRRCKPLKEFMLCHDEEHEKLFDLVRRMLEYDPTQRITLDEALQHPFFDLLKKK
# In short: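 25 nM Clk4 with 100 uM RS repeat peptide and 1 uM ATP (final) in Tris pH7.5, 10 mM MgCl2, 4.5 h at room temperature. Remaining ATP measured by Kinase-Glo luciferase luminescence.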
# [8] = biological target: Dual specificity protein kinase CLK4 (Homo sapiens) (UniProt Q9HAZ1); test: qHTS Assay for Inhibitors of CDC-like Kinase 4 (ADP-Glo Assay) (AID 1771); conditions: recombinant CLK4, ADP-Glo luminescence; series mostly up to 80 µM; also: potency is read from the fitted curve at half-maximal effect; nearly all actives have a fitted effect of over 70% in size
# In short: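 Kinase reaction: Clk4 at 25 nM, RS repeat peptide substrate at 100 uM, ATP at 1 uM, 1 hr, room temperature. Product ADP detected as luciferase signal via ADP-Glo.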
# [9] = biological target: Ubiquitin carboxyl-terminal hydrolase 1 (Homo sapiens) (UniProt O94782); test: Inhibitors of USP1/UAF1: Pilot qHTS (AID 504865); conditions: purified USP1/UAF1, Ub-rhodamine cleavage fluorescence; series mostly up to 54.9 µM;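 also: rhodamine fluorescence freed from ubiquitin-rhodamine substrate followed over time; top concentration of the series differs between compounds; % is scaled to controls: 0 for no effect and ±100 for the full control effect; nearly all actives have a fitted effect of over 35% in size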
# Sequence of Ubiquitin carboxyl-terminal hydrolase 1 (Homo sapiens) (O94782 whole entry, looked up): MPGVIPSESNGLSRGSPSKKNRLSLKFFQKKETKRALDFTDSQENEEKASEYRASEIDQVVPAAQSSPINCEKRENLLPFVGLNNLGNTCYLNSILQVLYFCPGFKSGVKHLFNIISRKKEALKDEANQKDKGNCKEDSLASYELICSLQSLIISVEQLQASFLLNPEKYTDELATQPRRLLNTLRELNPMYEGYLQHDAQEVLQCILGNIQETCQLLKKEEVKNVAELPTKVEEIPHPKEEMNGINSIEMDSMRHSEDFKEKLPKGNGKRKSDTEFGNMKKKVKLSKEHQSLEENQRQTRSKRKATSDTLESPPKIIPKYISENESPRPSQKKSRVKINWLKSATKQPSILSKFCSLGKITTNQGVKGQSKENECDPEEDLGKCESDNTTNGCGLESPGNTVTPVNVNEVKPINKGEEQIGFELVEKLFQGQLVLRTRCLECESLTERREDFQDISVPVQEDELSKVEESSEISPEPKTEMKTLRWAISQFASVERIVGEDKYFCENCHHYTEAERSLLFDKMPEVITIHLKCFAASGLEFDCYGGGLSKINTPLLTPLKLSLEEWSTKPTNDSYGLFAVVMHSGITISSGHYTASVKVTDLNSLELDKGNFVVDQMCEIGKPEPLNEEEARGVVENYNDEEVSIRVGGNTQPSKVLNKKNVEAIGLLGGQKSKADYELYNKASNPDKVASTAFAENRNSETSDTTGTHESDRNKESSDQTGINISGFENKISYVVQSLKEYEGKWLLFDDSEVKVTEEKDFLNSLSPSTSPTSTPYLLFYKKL
# In short: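 USP1/UAF1 complex at 1 nM preincubated 15 min at room temperature with compound, then Ub-Rho substrate added at 150 nM final. Fluorescence (480/540 nm) read kinetically in 50 mM HEPES pH 7.8, 0.5 mM EDTA, 1 mM TCEP, 0.1 mg/ml BSA, 0.01% Tween-20.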
# [10] = Counterscreen qHTS for small molecule stabilizers of the endoplasmic reticulum resident proteome: GLuc-NoTag assay (AID 1508627); conditions: Gaussia luciferase NoTag secretion counterscreen, luminescence, thapsigargin 100 nM for final 4 h; series mostly up to 76.4 µM;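 also: SH-SY5Y cells given compound then 100 nM thapsigargin to empty ER calcium; 0% = thapsigargin alone and -100% = DMSO vehicle control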
# In short: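 SH-SY5Y cells stably expressing constitutively secreted GLuc without SERCaMP tag, exposed to compound for 19 hr, then to 100 nM thapsigargin for 4 hr at 37C. Medium luciferase was read by coelenterazine luminescence without lysis.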
# [11] = Primary qHTS for small molecule stabilizers of the endoplasmic reticulum resident proteome: Secreted ER Calcium Modulated Protein (SERCaMP) assay (AID 1508630); conditions: SH-SY5Y GLuc-SERCaMP (Gaussia luciferase released on ER calcium loss) secretion, thapsigargin, luminescence; series mostly up to 38.4 µM; also: % is scaled to controls: 0 for no effect and ±100 for the full control effect
# In short: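 GLuc-SERCaMP-expressing SH-SY5Y cells, pretreated 16 h with compound, are challenged with thapsigargin to empty ER calcium stores; after 4 h, coelenterazine is added directly to the medium and luminescence is imaged.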
# [12] = AP1 Signaling Pathway (AID 357; active = well fitted curve in either direction with a large enough effect, not every such curve was filed as active;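 also: ME-180 reporter cells stimulated with EGF at its EC50 level; % is scaled to controls: 0 for no effect and ±100 for the full control effect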); conditions: ME-180 AP-1-bla reporter, EGF-induced, beta-lactamase ratio, 5 h; at 7.69 µM (top of the series) unless noted
# In short: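 AP-1-bla ME-180 cells, Opti-MEM + 0.5% dialyzed FBS, plated overnight 37 °C. Cpd titration + EC50 EGF, 5 h 37 °C. CCF4 2.5 h RT; ex 405, em 460/530 ratio → %activity, AC50.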
# [13] = biological target: Cytochrome P450 1A2 (Homo sapiens) (UniProt P05177); test: p450-cyp1a2 (AID 410; calls by dose curve; also: potency is read from the fitted curve at half-maximal effect); conditions: recombinant CYP1A2, luciferin-ME demethylation, luminescence; series mostly up to 57 µM
# Sequence of Cytochrome P450 1A2 (Homo sapiens) (P05177 whole entry, looked up): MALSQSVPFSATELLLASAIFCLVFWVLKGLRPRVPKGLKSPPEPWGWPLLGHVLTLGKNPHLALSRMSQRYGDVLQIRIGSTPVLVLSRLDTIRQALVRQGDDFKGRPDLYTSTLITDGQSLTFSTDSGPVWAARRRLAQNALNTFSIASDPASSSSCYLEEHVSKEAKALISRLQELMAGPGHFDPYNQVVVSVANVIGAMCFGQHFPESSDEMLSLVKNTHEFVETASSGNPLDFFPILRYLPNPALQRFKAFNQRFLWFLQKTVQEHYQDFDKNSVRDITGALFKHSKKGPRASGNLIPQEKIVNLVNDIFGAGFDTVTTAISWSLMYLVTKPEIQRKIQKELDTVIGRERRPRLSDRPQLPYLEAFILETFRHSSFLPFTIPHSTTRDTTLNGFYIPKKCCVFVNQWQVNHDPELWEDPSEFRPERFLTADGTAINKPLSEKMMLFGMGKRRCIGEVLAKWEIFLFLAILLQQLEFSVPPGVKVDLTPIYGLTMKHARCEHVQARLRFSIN
# In short: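 Inhibition was calculated relative to 57 uM furafylline (full inhibition). The reaction used human CYP1A2 at 20nM with Luciferin-ME at its Km, 100uM, driven by an NADPH-regenerating system for 60 min at room temperature.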
# [14] = NFAT Signaling Pathway (AID 444; active = well fitted curve in either direction with a large enough effect, not every such curve was filed as active;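 also: carbachol stimulus at about its EC50 of 1 µM final; % is scaled to controls: 0 for no effect and ±100 for the full control effect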); conditions: Jurkat NFAT-bla M1, carbachol, beta-lactamase ratio, 5 h; at 7.69 µM (top of the series) unless noted
# In short: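 Jurkat cells with NFAT-driven β-lactamase reporter and co-expressed M1 receptor, stimulated with carbachol (final 1 uM, ~EC50), compound titration, 5 h at 37 °C. CCF4 loaded 1 h at RT; 460/530 nm ratio gave %activity and AC50.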
# [15] = Stat Signaling Pathway (AID 446; active = well fitted curve in either direction with a large enough effect, not every such curve was filed as active); conditions: ME-180 SIE beta-lactamase reporter, IL-6 stimulated, 5 h; at 7.69 µM (top of the series) unless noted
# In short: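 ME-180 cells carrying a SIE-driven beta-lactamase reporter are stimulated with 40 pM IL-6 for 5 h at 37C in the presence of compound. The 460/530 nm FRET substrate ratio is read after 2.5 h at RT. Data are normalised to 300 pM IL-6 and to 125 nM JAK inhibitor controls.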
# [16] = biological target: Cytochrome P450 3A4 (Homo sapiens) (UniProt P08684); test: qHTS Assay for Inhibitors and Substrates of Cytochrome P450 3A4 (AID 884); conditions: recombinant CYP3A4, Luciferin-PPXE luminescence; series mostly up to 57.1 µM; also: potency is read from the fitted curve at half-maximal effect; nearly all actives have a fitted effect of over 50% in size
# Sequence of Cytochrome P450 3A4 (Homo sapiens) (P08684 whole entry, looked up): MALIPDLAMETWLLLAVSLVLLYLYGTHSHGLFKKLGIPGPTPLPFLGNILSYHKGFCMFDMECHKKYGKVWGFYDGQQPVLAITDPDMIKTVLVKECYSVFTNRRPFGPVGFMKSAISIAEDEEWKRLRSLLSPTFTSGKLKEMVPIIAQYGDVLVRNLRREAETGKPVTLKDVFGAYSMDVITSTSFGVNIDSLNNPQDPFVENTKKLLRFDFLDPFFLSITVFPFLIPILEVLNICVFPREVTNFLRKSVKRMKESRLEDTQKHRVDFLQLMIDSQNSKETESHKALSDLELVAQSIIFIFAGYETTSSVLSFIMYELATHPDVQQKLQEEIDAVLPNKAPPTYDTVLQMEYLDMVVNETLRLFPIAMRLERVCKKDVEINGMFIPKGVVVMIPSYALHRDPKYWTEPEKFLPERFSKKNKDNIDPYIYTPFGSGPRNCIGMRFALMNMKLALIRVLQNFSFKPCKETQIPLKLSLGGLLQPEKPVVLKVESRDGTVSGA
# In short: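 20 nM human CYP3A4 with 25 uM Luciferin-PPXE (at KM) in 200 mM KPO4, preincubated 10 min with compound; NADPH regeneration started a 60 min RT reaction. Luciferin detected by luminescence, normalized to 57 uM ketoconazole as full inhibition.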
# [17] = biological target: Cytochrome P450 3A4 (Homo sapiens) (UniProt P08684); test: qHTS Assay for Activators of Cytochrome P450 3A4 (AID 885); conditions: recombinant CYP3A4, Luciferin-PPXE luminescence, 60 min; series mostly up to 57.1 µM; also: nearly all actives have a fitted effect of over 65% in size
# In short: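 Human CYP3A4 (20 nM) with Luciferin-PPXE at 25 uM (its KM) in 200 mM KPO4; 10 min compound preincubation, then NADPH regeneration and 60 min reaction at RT. Luciferin read by luminescence; normalized to 57 uM ketoconazole full inhibition.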
# [18] = biological target: Cytochrome P450 2D6 (Homo sapiens) (UniProt P10635); test: qHTS Assay for Inhibitors and Substrates of Cytochrome P450 2D6 (AID 891); conditions: recombinant CYP2D6, luciferin-ME EGE luminescence; series mostly up to 57.1 µM; also: potency is read from the fitted curve at half-maximal effect; nearly all actives have a fitted effect of over 60% in size
# Sequence of Cytochrome P450 2D6 (Homo sapiens) (P10635 whole entry, looked up): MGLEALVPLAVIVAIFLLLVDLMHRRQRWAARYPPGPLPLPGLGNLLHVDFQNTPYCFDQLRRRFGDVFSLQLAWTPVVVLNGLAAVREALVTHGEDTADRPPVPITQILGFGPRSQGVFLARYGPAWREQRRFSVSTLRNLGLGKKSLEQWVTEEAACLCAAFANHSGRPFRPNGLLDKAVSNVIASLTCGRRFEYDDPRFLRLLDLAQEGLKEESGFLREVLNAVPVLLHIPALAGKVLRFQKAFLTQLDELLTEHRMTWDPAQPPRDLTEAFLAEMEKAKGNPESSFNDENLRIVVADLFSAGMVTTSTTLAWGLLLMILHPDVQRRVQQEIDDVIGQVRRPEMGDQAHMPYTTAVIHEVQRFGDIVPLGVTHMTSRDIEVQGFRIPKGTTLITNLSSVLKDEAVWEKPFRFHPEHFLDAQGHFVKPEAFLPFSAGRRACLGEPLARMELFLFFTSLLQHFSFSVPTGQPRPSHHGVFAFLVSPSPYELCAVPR
# In short: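 Human CYP2D6 (5 nM) with 30 uM Luciferin-ME EGE (at Km) in 100 mM KPO4, compound preincubated 10 min, then NADPH regeneration system for 60 min at room temperature. Luciferin read by luminescence; normalized to 1.43 uM quinidine.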
# [19] = Confirmation and Secondary Assay for Modulators of Hemoglobin Beta Chain Splicing at IVS2 654 locus (AID 910); conditions: HeLa EGFP-654 splicing reporter, GFP fluorescence, 48 h; series mostly up to 38.3 µM;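 also: HeLa cells stably carrying EGFP split by mutant beta-globin IVS2-654 intron; % of control where 0% means no effect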
# In short: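 HeLa cells stably expressing EGFP interrupted by β-globin IVS2-654 intron, seeded overnight in Opti-MEM/2% FCS, then treated 2 days at 37 °C. Restored splicing read as total peak GFP intensity per well by laser scanning cytometry (488 nm excitation, 500–520 nm emission); 500 nM antisense PNA as control.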
# [20] = Confirmation and Secondary Assay for Modulators of Hemoglobin Beta Chain Splicing at IVS2 705 locus (AID 930); conditions: HeLa EGFP-705 splicing reporter, GFP fluorescence, 48 h; series mostly up to 38.3 µM;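 also: HeLa cells stably expressing the EGFP-705 splicing reporter; GFP fluorescence per well restored by corrected splicing of the IVS2-705 intron in EGFP; % of control where 0% means no effect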
# In short: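 HeLa EGFP-705 reporter; 500 cells/well, o/n 37C 5% CO2; cpd 2 d; 488 ex/500-520 em laser scan; total peak GFP intensity/well. Ref: 500 nM […] antisense PNA.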
# [21] = Confirmatory qHTS for small molecule stabilizers of the endoplasmic reticulum resident proteome: Secreted ER Calcium Modulated Protein (SERCaMP) assay (AID 1508628); conditions: SERCaMP secreted luciferase ER calcium/proteostasis reporter; series mostly up to 76.3 µM; also: potency is read from the fitted curve at half-maximal effect; nearly all actives have a fitted effect of over 40% in size
# In short: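 We seeded SH-SY5Y-GLuc-SERCaMP cells, added compounds (three concentrations in the primary run, eleven up to 76.6 uM in confirmation), incubated 16 h, depleted ER calcium with thapsigargin, and read luciferase 4 h later.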
smiles,measurement,setting,value
O=c1c(-c2cc(F)cc(F)c2)nc2cnc(N3CCNCC3)nc2n1-c1ccccc1,Potency,[1],> 11.4 µM (inactive)
same,Potency,[2],> 9.22 µM (inactive)
same,Potency,[3],> 46 µM (inactive)
same,outcome,[4],inactive
same,Potency,[5],inactive
same,"activity change, negative = inhibition",[6]; at 57.5 µM (top of the series),4.01% (inactive)
same,max response,[6]; measured here: cell count channel max response,3.1%
same,max response,[6]; measured here: lipid channel max response,4.03%
same,Potency,[7],15.8 µM (active)
same,Potency,[8],22.4 µM (active)
same,Potency,[9],inactive
same,Potency,[10],inactive
COC(=O)[C@H]1Cc2c([nH]c3ccccc23)CN1C(=O)COc1ccc2c(C)cc(=O)oc2c1,Potency,[11],inactive
Nc1nc(=S)c2ncn([C@@H]3O[C@H](CO)[C@@H](O)[C@H]3O)c2[nH]1,Potency,[11],inactive
CN(C)CCc1cc2c(c3c1ccc1ccccc13)OCO2,Potency,[11],inactive
COc1ccc(/C=C/C(=O)/C=C/c2ccc(OC)cc2OC)c(OC)c1,Potency,[11],inactive
C=CC(C1=CC(=O)C=CC1=O)c1ccc(O)cc1 (configuration not stated),Potency,[11],inactive
c1ccc2c(N3CCNCC3)nc(-c3ccc4c(c3)OCO4)nc2c1,Potency,[1],> 11.4 µM (inactive)
same,"activity change, negative = inhibition",[12],14.9% (inactive)
same,Potency,[13],12.6 µM (active)
same,"activity change, negative = inhibition",[14],11.9% (inactive)
same,"activity, negative = inhibition",[15],7.14% (inactive)
same,Potency,[3],> 46 µM (inactive)
same,outcome,[4],inactive
same,Potency,[5],inactive
same,Potency,[16],7.94 µM (active)
same,Potency,[17],inactive
same,Potency,[18],3.16 µM (active)
same,outcome,[19],inactive
same,outcome,[20],inactive
same,Potency,[9],inactive
same,Potency,[21],20 µM (active)
